Reference: the supplement of paper PMC3545927
This is one part of the list. The hit rate among all sequences tested is not known here.

Molecular target: furin, P09958
Assay: furin cleavage Z-score vs untreated control; higher = more cleavage, active = 3.5 or more, inactive = 1 or less, 8 variable residues between constant flanks
Summary of the method: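 Purified furin cleaved 8-mer peptides that were fused to a cDNA oligonucleotide and held on magnetic beads by their N-terminus. Each 0.01 ml reaction used a 1:10 enzyme:substrate ratio in 50 mM HEPES pH 7.5 with CaCl2 and NaCl and ran 7.5, 15 or 30 min. Released DNA was adapter-tagged by PCR and sequenced, and read counts gave abundance. The cleavage Z-score came from log counts against furin-free reactions, lowess-adjusted and scaled by median absolute deviation.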

Chain of furin, P09958 (P09958 whole entry): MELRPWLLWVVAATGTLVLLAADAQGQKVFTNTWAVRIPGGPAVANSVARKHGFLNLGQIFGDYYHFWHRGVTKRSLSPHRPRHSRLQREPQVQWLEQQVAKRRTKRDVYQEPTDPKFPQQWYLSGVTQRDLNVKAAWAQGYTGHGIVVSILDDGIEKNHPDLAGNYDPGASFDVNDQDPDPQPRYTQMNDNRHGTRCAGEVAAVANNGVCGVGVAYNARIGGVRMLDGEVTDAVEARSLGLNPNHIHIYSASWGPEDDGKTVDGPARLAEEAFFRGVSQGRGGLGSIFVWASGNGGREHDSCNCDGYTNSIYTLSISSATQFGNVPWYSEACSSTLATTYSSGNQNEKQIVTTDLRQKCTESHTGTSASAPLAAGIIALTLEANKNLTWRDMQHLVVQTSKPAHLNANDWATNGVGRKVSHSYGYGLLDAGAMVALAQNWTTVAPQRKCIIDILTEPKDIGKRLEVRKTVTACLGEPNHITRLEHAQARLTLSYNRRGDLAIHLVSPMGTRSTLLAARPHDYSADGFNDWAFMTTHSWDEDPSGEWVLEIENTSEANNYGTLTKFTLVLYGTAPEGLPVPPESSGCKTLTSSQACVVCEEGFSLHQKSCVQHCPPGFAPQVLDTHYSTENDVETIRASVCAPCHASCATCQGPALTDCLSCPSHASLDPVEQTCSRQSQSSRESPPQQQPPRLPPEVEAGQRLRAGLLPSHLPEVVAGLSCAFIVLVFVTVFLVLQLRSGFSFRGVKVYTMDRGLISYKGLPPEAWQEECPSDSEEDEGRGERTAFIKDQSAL

Sequence	furin cleavage Z-score (7.5 min)	furin cleavage Z-score (15 min)	furin cleavage Z-score (30 min)
CAQNVQLINTAGNASASA [HC365]	-0.00687 (inactive)	0.24 (inactive)	0.289 (inactive)
CAEVPCHRPSAGNASASA [HC2312]	0.893 (inactive)	0.385 (inactive)	0.669 (inactive)
CAALCRHRRLAGNASASA [FS-154]	4.73 (active)	5.6 (active)	6.55 (active)
CAHAYRHRRLAGNASASA [FS-1531]	0.687 (inactive)	2.16	3.53 (active)
CAHAYRPGRRAGNASASA [FS-247]	-0.291 (inactive)	-0.643 (inactive)	1.65
CACTCGSSDLAGNASASA [HC722]	-1.16 (inactive)	-3.51 (inactive)	-0.486 (inactive)
CAGIMHTRCHAGNASASA [HC1172]	1.75	2.22	0.438 (inactive)
CARASRSIRIAGNASASA [FS-2893]	3.6 (active)	6.75 (active)	7.27 (active)
CARASRGGGGAGNASASA [FS-2891]	-0.8 (inactive)	-0.464 (inactive)	-0.232 (inactive)
CARASRNKRPAGNASASA [FS-1559]	0.256 (inactive)	-0.194 (inactive)	0.132 (inactive)
CARATRKIGIAGNASASA [FS-2132]	-0.496 (inactive)	-1.56 (inactive)	-0.101 (inactive)
CACPRRAKRRAGNASASA [FS-119]	4.82 (active)	4.82 (active)	5.05 (active)
CARASRAKRRAGNASASA [FS-1477]	11.9 (active)	12.4 (active)	8.04 (active)
CAEVPCHKPSAGNASASA [HC2374]	0.115 (inactive)	1	-0.202 (inactive)
CADFMEECSQAGNASASA [HC1807]	0.00727 (inactive)	-0.301 (inactive)	-1.48 (inactive)
CAMCAVHPTLAGNASASA [HC599]	-1.6 (inactive)	-0.0857 (inactive)	-0.861 (inactive)
CAFYGKAIPLAGNASASA [HC848]	0.497 (inactive)	-0.506 (inactive)	-2.2 (inactive)
CALWARMILMAGNASASA [HC1580]	-0.179 (inactive)	-0.799 (inactive)	-1.16 (inactive)
CANILRKARSAGNASASA [FS-366]	9.27 (active)	9.75 (active)	7.85 (active)
CATWLKAKLMAGNASASA [HC1157]	3.1	1.6	3.5 (active)
CATCGFADLMAGNASASA [HC224]	-0.244 (inactive)	-0.821 (inactive)	-0.0608 (inactive)
CANNARAARSAGNASASA [FS-1547]	5.1 (active)	5 (active)	5.02 (active)
CATLLRAARSAGNASASA [FS-1659]	4.67 (active)	4.38 (active)	3.86 (active)
CATTPCSGQWAGNASASA [HC1922]	-0.163 (inactive)	-0.899 (inactive)	-0.665 (inactive)
CAVYTFYGMWAGNASASA [HC554]	-0.934 (inactive)	-0.697 (inactive)	-0.425 (inactive)
CASTPCSWHLAGNASASA [HC2528]	1.37	0.165 (inactive)	-0.0279 (inactive)
CASTPCSAQLAGNASASA [HC2562]	-1.59 (inactive)	0.487 (inactive)	0.259 (inactive)
CAEGEVPCHRAGNASASA [HC2456]	1.8	1.4	0.687 (inactive)
